Sampled rows, rich in hits. Any-hit rate of the full collection: about 6%.
DRD3 antagonist = blocks the human D3 dopamine receptor; P35462; D3R cells, DiscoveRx beta-arrestin luminescence, antagonist mode; hits give low values; max response, negative = inhibition, %; 360,000 compounds, 2.5% hits; AID 652054; in the data active means max response below about -50%; inconclusive means no clear call, values can overlap the other calls; further: on the % scale 0 is the no-effect control and ±100 the full control effect
Target sequence (P35462 whole entry, looked up): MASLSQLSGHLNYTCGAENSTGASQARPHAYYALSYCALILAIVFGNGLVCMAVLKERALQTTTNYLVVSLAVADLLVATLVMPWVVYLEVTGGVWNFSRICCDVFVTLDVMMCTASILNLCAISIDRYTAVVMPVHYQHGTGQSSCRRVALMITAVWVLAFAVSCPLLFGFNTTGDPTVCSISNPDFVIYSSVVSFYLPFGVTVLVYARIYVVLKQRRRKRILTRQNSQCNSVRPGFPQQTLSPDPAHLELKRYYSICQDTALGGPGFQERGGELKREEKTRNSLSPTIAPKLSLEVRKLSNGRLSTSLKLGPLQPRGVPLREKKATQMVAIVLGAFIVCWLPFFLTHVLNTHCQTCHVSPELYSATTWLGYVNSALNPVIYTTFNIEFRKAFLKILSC
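Cells plated overnight at 1500 cells/well, then exposed to library compounds with dopamine controls for 90 minutes at 37 degrees C. DiscoveRx reagent added for 30–60 minutes at room temperature; luminescence read, quantitative HTS format.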
DRD3 agonist = agonists of human D3 dopamine receptor | D3R DiscoveRx beta-arrestin cells, luminescence, 90 min | max activation, % | 410,000 compounds, 0.58% hits | AID 652048; in the data active means max activation above about 30%; further: 0% is about no effect
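Agonist-mode cell screen: cells plated at 1500/well and incubated overnight at 37 °C, then exposed to library compounds for 90 min at 37 °C. Detection reagent was added for 30–60 min at room temperature, and luminescence was read.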
D1 PAM = potentiators of human D1 dopamine receptor | P21728 | HEK293 TREx D1 cells, calcium flux, dopamine EC20 potentiation | potentiation, % at 10 µM | 360,000 compounds, 0.036% hits | AID 504651; in the data active means potentiation above about 30%; further: 0% is about no effect
D1 antagonist = antagonists of human D1 dopamine receptor | HEK293 TREx D1 cells, calcium flux, dopamine EC80; hits give low values | activity change, negative = inhibition, % at 10 µM | 360,000 compounds, 3.2% hits; in the data active means activity change below about -30%; further: on the % scale 0 is the no-effect control and ±100 the full control effect
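Antagonism measured as reduced calcium response to an EC80 dopamine addition following 180 s compound pre-read; cells were inducible HEK293 Trex D1 plated overnight at 30 C, read kinetically at 1 cycle/sec.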
D1 ag = activates the human D1 dopamine receptor | P21728 | HEK293 T-REx D1 cells, calcium flux, agonist mode | activation, % at 2 µM | 360,000 compounds, 1% hits; in the data active means activation above about 30%; further: 0% is about no effect
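Inducible HEK293 T-REx D1 cells, force-coupled to calcium signalling, were plated at 4000 cells/well with tetracycline and held overnight at 30 C. After no-wash calcium dye loading, compound-evoked calcium rise over 180 s flagged agonists.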
Starred values were filed as active, the others as inactive; ? = inconclusive; · = no result given.

SMILES	DRD3 antagonist	DRD3 agonist	D1 PAM	D1 antagonist	D1 ag
COc1ccc(CCN(C)C(=O)CN2C(=O)NC3(CCCCCC3)C2=O)cc1OC	5.1	-3.6	-5.8	-59.6*	-0.8
COc1ccc(N2CC(O)(c3ccc(OC(F)F)cc3)[N+]3=C2CCCC3)cc1 (centres undefined)	-50.2*	-14.1	5.0	12.6	2.1
COc1ccc(NC(=O)CN(C)C(=O)/C=C/c2cn(-c3ccccc3)nc2-c2ccc(F)cc2)cc1	-4.1	-23.4	2.3	5.7	9.5
OC(CN1CCN(c2ccccc2)CC1)c1ccc2c(c1)CCN2 (centres undefined)	-28.4	44.1*	-1.8	4.4	2.1
Cc1ccc(OCC(=O)Nc2c(Cl)ccc3nsnc23)cc1C	·	2.6	1.7	5.8	-0.6
O=c1nc(SCc2c(F)cccc2Cl)nc(-c2ccccc2)[nH]1	-1.2	2.2	0.1	6.8	1.1
O=C(c1cnsn1)N1CCCC(Nc2ccc(F)c(F)c2)C1 (centres undefined)	?	-9.4	-4.6	-64.5*	1.4
CCc1ccccc1NC(=O)c1cc2sc(Cl)cc2n1CC	·	-10.7	-4.0	-3.5	2.3
Cc1c(CN2CCCCC2C)c(=O)n(-c2ccccc2)n1C (centres undefined)	-58.2*	-12.9	-1.2	-20.2	0.6
N#CCC(=O)N/N=C/c1c(-c2ccccc2)n(-c2ccccc2)c2ccccc12	31.4	20.1	-6.7	-2.4	0.5
Clc1ccc(Cc2nc(-c3ccncc3)no2)cc1	5.3	-2.3	1.1	-36.5*	11.0
c1ccc(C[C@H]2COc3c4ccccc4nn32)cc1	8.9	-0.9	·	·	·
Cc1cc2c(s1)c1cnn(Cc3c(F)ccc(Cl)c3F)c(=O)c1n2C	·	·	-0.9	6.4	7.8
O=C(COc1ccc2c(-c3ccccc3)cc(=O)oc2c1)Nc1cccnc1	15.2	4.6	-9.9	-33.0*	19.8
CCN(c1ccccc1)S(=O)(=O)c1ccc(Cl)c(NC(=O)CSc2nnc(C)s2)c1	-7.3	1.7	-3.0	-25.9	8.1
c1ccc2c(CNCCN3CCOCC3)cccc2c1	-24.7	-20.7	-10.7	-31.6*	2.5
CCN(CC)CCOC(c1ccccc1)c1ccc(C)cc1 (centres undefined)	-28.4	-7.1	-9.7	8.2	15.2
CC(C)CC1C(=O)N(Cc2cn(Cc3ccco3)nn2)CCS(=O)(=O)N1Cc1ccc(-c2cccc(N(C)C)c2)cc1 (centres undefined)	3.5	-5.3	·	·	·
C=C(C)n1c(=O)n(Cc2ccc(C)cc2)c2ccccc21	14.4	3.2	-0.6	-0.1	-0.6
COc1ccc(-c2cc(C(=O)N3CCN(c4ccccc4)CC3)no2)cc1OC	12.7	6.0	4.8	2.8	-2.4
FC(F)(F)c1cccc(CN2CCC(c3cc(-c4cccs4)n[nH]3)CC2)c1	-80.5*	-22.2	-6.0	1.7	-0.3
O=C(CSc1nccc(=O)[nH]1)NCc1ccc2c(c1)OCO2	2.6	-5.6	2.5	-35.1*	1.6
CCC[C@@H](CN1CCC[C@H]1CN1C(N)=NC[C@H]1CC(C)C)N1C[C@@H](Cc2ccccc2)N(CCCC2CCCC2)C1=N	-0.7	-53.3	·	·	·
COc1cnc(-c2ccccn2)nc1Oc1ccc(Cl)cc1	-73.1*	-5.0	3.0	24.6	2.3
COc1ccc(Cl)cc1NC(=O)NCC1CCN(C(=O)OC(C)(C)C)CC1	-72.5*	-44.9	-6.8	-13.0	3.9
CN(Cc1ccccc1)S(=O)(=O)c1ccc2[nH]c(=O)oc2c1	-1.8	-1.8	3.6	-37.8*	6.8
O=C(c1cc(-c2ccc(Cl)c(Cl)c2)on1)N1CCN(c2ccccc2)CC1	19.6	0.1	-6.5	-31.1*	5.6
CCCCC(=O)Nc1ccc(C(=O)NNC(=O)CCc2ccccc2)cc1	9.6	-4.4	-4.3	-26.5	2.6
Nc1ccc(/C=C/C(=O)c2cccs2)cc1	9.8	9.4	-7.0	-12.3	81.5*
O=C(O)c1cc2c(N3CCC(Cc4ccccc4)CC3)ncnc2s1	-10.3	-7.6	-0.3	48.6	6.0
